Source: PubChem BioAssay
The entries come from a sample that favours hits as a whole.
CD40 NFkB inh: CD40 pathway inhibition in BL2 cells; AID 1053188; inhibition, % at 10 µM; hit rate 0.94% among 83,000; BL2 NF-kB luciferase reporter, CD40L-induced, 4 h;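 active = mean inhibition of at least 50% with a set share of replicates also reaching that level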
Of the large screens only hits and unclear results are named; the others gave an inactive call; [ ] = dose if it differs, or a comment.

Brc1cn2ccnc2c(N2CCOCC2)n1	none
N#C[C@@H]1[C@@H](c2ccccc2-c2ccccc2)[C@H](CO)N1C(=O)Cc1ccncc1	none
OC[C@H]1[C@H]2c3ccccc3NC[C@H]2N1CC1CCOCC1	none
COCCNC(=O)[C@H]1[C@H](CO)[C@H]2Cn3c(cccc3=O)[C@H]2N1Cc1ccccc1OC	none
OC(COc1ccc(-c2ccccc2)cc1)CN1CCCCC1 (stereo unspecified)	none
C[C@H](CO)N1C[C@H](C)[C@@H](CN(C)Cc2ccccc2)OCc2ccccc2-c2c(n(C)c3ccccc23)C1=O	none
N#C[C@H]1[C@@H](c2ccc(C#Cc3cccc(F)c3)cc2)[C@H](CO)N1C(=O)C1CCCC1	none
C[C@@H]1CN([C@H](C)CO)C(=O)c2cc(NS(=O)(=O)c3ccc(F)cc3)ccc2O[C@H]1CN(C)Cc1ccc(C(F)(F)F)cc1	none
N#C[C@H]1[C@H](c2ccc(C#Cc3cccc(F)c3)cc2)[C@@H](CO)N1C(=O)C1CCCC1	none
c1ccc2sc(-c3ccc4c(c3)OCO4)nc2c1	CD40 NFkB inh 53
CCc1cnc(N2[C@H](CO)[C@@H](c3ccccc3-c3ccccc3C)[C@@H]2C#N)s1	none
CC(=O)N1CCN(c2ccc(OCC3COC(Cn4ccnc4)(c4ccc(Cl)cc4Cl)O3)cc2)CC1 (stereo unspecified)	none
CN(CC(=O)Nc1ccccc1Cl)C(=O)COC(=O)c1cccs1	none
C[C@@H]1CN([C@@H](C)CO)C(=O)c2cccc(NC(=O)Nc3ccc(F)cc3)c2O[C@H]1CN(C)S(=O)(=O)c1ccc(Cl)cc1	none
CCCC(=O)NNC(=O)CCC(=O)Nc1ccccc1Cl	none
C[C@@H]1CN([C@H](C)CO)C(=O)c2c(c3ccccc3n2C)-c2ccccc2CO[C@H]1CN(C)C(=O)c1cc(Cl)cc(Cl)c1	CD40 NFkB inh 51[25 µM]
N#C[C@@H]1[C@H](c2ccccc2)[C@@H](CO)N1C(=O)Cc1ccccn1	none
CC(=O)N(C)C[C@H]1Oc2ccc(N)cc2CC(=O)N(C)C[C@H]1C	none
C[C@H]1CN([C@@H](C)CO)C(=O)c2cc(-c3ccc(F)cc3)cnc2O[C@@H]1CN(C)S(C)(=O)=O	none
CCOc1ccc(S(=O)(=O)N2CCCC(C(=O)NCc3ccccn3)C2)cc1Cl (stereo unspecified)	none
CCNC(=O)COC(=O)c1ccc(-c2nc3ccccc3s2)s1	none
COc1ccccc1C(=O)N1C[C@H]2[C@@H](c3ccccc31)[C@H](CO)N2C(=O)C1CCOCC1	none
N#C[C@H]1[C@@H](c2ccc(C#Cc3cccc(F)c3)cc2)[C@H](CO)N1C(=O)C1CC1	none
O=C1c2ccccc2CCC1CNCCc1ccc(O)cc1 (stereo unspecified)	CD40 NFkB inh 91[25 µM]
N#C[C@H]1[C@@H](c2ccccc2-c2ccc(F)cc2)[C@@H](CO)N1C(=O)Cc1ccccc1	none
O=C(NCC[C@@H]1CC[C@H](NC(=O)c2ccccc2F)[C@H](CO)O1)c1cnccn1	none
C[C@H]1CN([C@@H](C)CO)C(=O)c2ccccc2-c2ccccc2CO[C@@H]1CN(C)C(=O)CCC(F)(F)F	none
N#C[C@H]1[C@H](c2ccc(C#Cc3ccc(F)cc3)cc2)[C@@H](CO)N1C(=O)C1CCC1	CD40 NFkB inh 54[25 µM]
CCc1nc(N2[C@H](C#N)[C@@H](c3ccccc3-c3ccccc3F)[C@@H]2CO)sc1C	none
C[C@H]1CN([C@@H](C)CO)C(=O)c2c(c3ccccc3n2C)-c2ccccc2CO[C@@H]1CN(C)S(=O)(=O)c1ccccc1	none
O=C(C[C@@H]1C[C@H]2c3cc(NC(=O)c4cccnc4)ccc3O[C@H]2[C@@H](CO)O1)NC1CCCC1	none
COc1ccc(S(=O)(=O)N(C)C[C@@H]2Oc3ccc(NC(=O)Nc4ccc(C(F)(F)F)cc4)cc3C(=O)N([C@H](C)CO)C[C@H]2C)cc1	CD40 NFkB inh 53[25 µM]
CN(C)CC(=O)N1[C@H](C#N)[C@H](c2ccccc2-c2ccc(C(=O)N(C)C)cc2)[C@@H]1CO	none
C[C@@H]1CN([C@H](C)CO)C(=O)Cc2cc(NS(=O)(=O)c3ccc(F)cc3)ccc2O[C@H]1CN(C)CC1CCCCC1	CD40 NFkB inh 59
O=C(Nc1cccc(-c2nc3ccccc3s2)c1)c1ccc2c(c1)OCO2	none
CO[C@H]1CN(C)C(=O)c2ccc(NS(=O)(=O)CC(F)(F)F)cc2OC[C@H](C)N(C(=O)NC(C)C)C[C@H]1C	none
CC(C)[C@@H](C)NC(=O)N(C)C[C@@H]1OCc2ccccc2-c2c(n(C)c3ccccc23)C(=O)N([C@@H](C)CO)C[C@@H]1C	none
Cc1nc(-c2ccc(F)cc2)c(CC(=O)N(C)CC(=O)Nc2ccccc2Cl)s1	CD40 NFkB inh 53
C[C@@H]1CN([C@@H](C)CO)C(=O)c2c(c3ccccc3n2C)-c2ccccc2CO[C@H]1CN(C)Cc1ccccc1	CD40 NFkB inh 49
O=C(c1cc2ccccc2s1)N1CCOCC1	none
Cc1onc(-c2ccccc2)c1C(=O)OCC(=O)c1ccc[nH]1	none
CC1CC(C)(C)Nc2ccc(OC(=O)c3ccco3)cc21 (stereo unspecified)	CD40 NFkB inh 68
O=C1NCCOCc2cn(nn2)CC[C@@H]1Cc1ccc(F)cc1	none
C[C@H]1CN([C@@H](C)CO)C(=O)Cc2cc(NS(=O)(=O)c3ccc(F)cc3)ccc2O[C@H]1CN(C)Cc1ccncc1	none
Cc1c(C(=O)OC2CCCC2C)[nH]c2c1C(=O)CCC2 (stereo unspecified)	none
COc1ccc(S(=O)(=O)N(C)C[C@H]2OCCCC[C@@H](C)Oc3ccc(NC(=O)Nc4ccc(F)cc4)cc3C(=O)N([C@H](C)CO)C[C@@H]2C)cc1	none
Cc1ccc(CN(C)C[C@@H]2OCc3cn(nn3)CCCC(=O)N([C@@H](C)CO)C[C@H]2C)cc1	none
Cc1noc(C)c1NC(=O)N(C)C[C@@H]1OCCCC[C@H](C)Oc2ccc(NC(=O)Nc3ccc(C(F)(F)F)cc3)cc2C(=O)N([C@H](C)CO)C[C@@H]1C	none
C[C@@H]1CN([C@H](C)CO)C(=O)c2c(c3ccccc3n2C)-c2ccccc2CO[C@@H]1CN(C)C(=O)Nc1ccccc1C(F)(F)F	none
O=C(C[C@H]1CC[C@@H]2[C@H](COC[C@H](O)CN2C(=O)c2ccc3c(c2)OCO3)O1)NCCN1CCCC1	none
C[C@@H]1CCCCO[C@@H](CN(C)S(=O)(=O)c2cn(C)cn2)[C@H](C)CN([C@@H](C)CO)C(=O)c2cc(NC(=O)Nc3cccc4ccccc34)ccc2O1	none
N#Cc1cccc(-c2ccc([C@H]3[C@@H](CO)N4CCCCN(C(=O)Nc5cccc(F)c5)C[C@@H]34)cc2)c1	none
N#C[C@H]1[C@@H](c2ccc(C#Cc3ccccc3F)cc2)[C@H](CO)N1C(=O)C1CC1	none
O=C(C[C@H]1CC[C@@H]2[C@H](COC[C@H](O)CN2S(=O)(=O)c2ccccc2)O1)NCCN1CCCCC1	none
N#C[C@H]1[C@@H](c2ccccc2C2=CCCCC2)[C@@H](CO)N1C(=O)C1CCOCC1	none
COc1cccc(C#Cc2ccc([C@H]3[C@@H](C#N)N(C(=O)c4ccccn4)[C@@H]3CO)cc2)c1	CD40 NFkB inh 53[25 µM]
